Test results published in PubChem BioAssay AID1159580 (chemical genetic matrix, 2015).
Screen size: about 5,500 compounds; about 2,000 (36%) were called active. About 18% were inconclusive and are not listed. Cut-off read from the data, not from the text of the source: active = normalized growth mostly below about 0.91 (no sharp cut-off); inconclusive = no clear call, values can overlap the other calls; inactive = mostly above about 0.92. The list shows a part of the results.

Experiment: chemical genetic growth profiling, strain panel (AID 1159580);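 note: tested at 20 µM; growth read once vehicle control cultures reached saturation at 30 °C; 1 = growth at the plate median or of vehicle wells; lower values mean less growth of the strain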
Conditions: growth OD

Measured: normalized growth

COc1ccc2c(c1)C1(C)CCC(=O)CC1CC2 (stereo not drawn)
inactive: S. cerevisiae deletion strains, locus YAL021C, strain ccr4, active compounds read low 1.01 | S. cerevisiae deletion strains, locus YAL026C, strain drs2, active compounds read low 1.04 | S. cerevisiae deletion strains, locus YAL030W, strain snc1, active compounds read low 1 | S. cerevisiae deletion strains, locus YBL061C, strain skt5, active compounds read low 1.01 | S. cerevisiae deletion strains, locus YBR009C, strain hhf1, active compounds read low 1.01 | S. cerevisiae deletion strains, locus YBR021W, strain FUR4, active compounds read low 0.976 | S. cerevisiae deletion strains, locus YBR023C, strain chs3, active compounds read low 1.01 | S. cerevisiae deletion strains, locus YBR171W, strain sec66, active compounds read low 1.01 | S. cerevisiae deletion strains, locus YBR229C, strain ROT2, active compounds read low 0.994 | S. cerevisiae deletion strains, locus YBR231C, strain swc5, active compounds read low 1.04 | S. cerevisiae deletion strains, locus YBR279W, strain paf1, active compounds read low 1 | S. cerevisiae deletion strains, locus YCL011C, strain gbp2, active compounds read low 1.01 | S. cerevisiae deletion strains, locus YCL016C, strain dcc1, active compounds read low 1 | S. cerevisiae deletion strains, locus YCL029C, strain bik1, active compounds read low 0.986 | S. cerevisiae deletion strains, locus YCL061C, strain MRC1, active compounds read low 1.01 | S. cerevisiae deletion strains, locus YCL069W, strain vba3, active compounds read low 1 | S. cerevisiae deletion strains, locus YCR088W, strain abp1, active compounds read low 1.01 | S. cerevisiae deletion strains, locus YDL005C, strain med2, active compounds read low 1.01 | S. cerevisiae deletion strains, locus YDL035C, strain GPR1, active compounds read low 1.01 | S. cerevisiae deletion strains, locus YDL040C, strain nat1, active compounds read low 0.999 | S. cerevisiae deletion strains, locus YDL074C, strain BRE1, active compounds read low 1.02 | S. cerevisiae deletion strains, locus YDL101C, strain DUN1, active compounds read low 0.998 | S. cerevisiae deletion strains, locus YDL134C, strain PPH21, active compounds read low 0.947 | S. cerevisiae deletion strains, locus YDL185W, strain tfp1, active compounds read low 0.989 | S. cerevisiae deletion strains, locus YDL192W, strain arf1, active compounds read low 0.989 | S. cerevisiae deletion strains, locus YDR001C, strain nth1, active compounds read low 1.01 | S. cerevisiae deletion strains, locus YDR069C, strain doa4, active compounds read low 1.02 | S. cerevisiae deletion strains, locus YDR101C, strain arx1, active compounds read low 1 | S. cerevisiae deletion strains, locus YDR137W, strain rgp1, active compounds read low 0.967 | S. cerevisiae deletion strains, locus YDR150W, strain NUM1, active compounds read low 0.991 | S. cerevisiae deletion strains, locus YDR159W, strain sac3, active compounds read low 1.06 | S. cerevisiae deletion strains, locus YDR162C, strain NBP2, active compounds read low 1 | S. cerevisiae deletion strains, locus YDR195W, strain ref2 1.04 | S. cerevisiae deletion strains, locus YDR297W, strain sur2, active compounds read low 1.02 | S. cerevisiae deletion strains, locus YDR318W, strain mcm21, active compounds read low 0.988 | S. cerevisiae deletion strains, locus YDR334W, strain swr1, active compounds read low 1 | S. cerevisiae deletion strains, locus YDR335W, strain msn5, active compounds read low 1.01 | S. cerevisiae deletion strains, locus YDR388W, active compounds read low 0.989 | S. cerevisiae deletion strains, locus YDR392W, strain spt3, active compounds read low 0.996 | S. cerevisiae deletion strains, locus YDR502C, strain sam2, active compounds read low 0.977 | S. cerevisiae deletion strains, locus YEL003W, strain gim4, active compounds read low 1.01 | S. cerevisiae deletion strains, locus YEL037C, strain rad23, active compounds read low 1.02 | S. cerevisiae deletion strains, locus YEL061C, strain CIN8 (second series), active compounds read low 1.01 | S. cerevisiae deletion strains, locus YEL061C, strain CIN8, active compounds read low 0.993 | S. cerevisiae deletion strains, locus YER015W, strain faa2, active compounds read low 1.01 | S. cerevisiae deletion strains, locus YER016W, strain bim1, active compounds read low 1 | S. cerevisiae deletion strains, locus YER110C, active compounds read low 0.979 | S. cerevisiae deletion strains, locus YER111C, strain swi4, active compounds read low 1.01 | S. cerevisiae deletion strains, locus YER155C, strain BEM2 (second series), active compounds read low 1.02 | S. cerevisiae deletion strains, locus YER155C, strain BEM2, active compounds read low 0.988 | S. cerevisiae deletion strains, locus YER167W, strain BCK2, active compounds read low 0.999 | S. cerevisiae deletion strains, locus YFR010W, strain ubp6, active compounds read low 1.02 | S. cerevisiae deletion strains, locus YGL078C, strain dbp3, active compounds read low 0.982 | S. cerevisiae deletion strains, locus YGL086W, strain mad1, active compounds read low 0.98 | S. cerevisiae deletion strains, locus YGL167C, strain pmr1, active compounds read low 1.01 | S. cerevisiae deletion strains, locus YGL173C, strain kem1, active compounds read low 1.01 | S. cerevisiae deletion strains, locus YGL227W, strain vid30, active compounds read low 1.01 | S. cerevisiae deletion strains, locus YGL240W, strain doc1, active compounds read low 1.01 | S. cerevisiae deletion strains, locus YGL248W, strain PDE1, active compounds read low 0.971 | S. cerevisiae deletion strains, locus YGL253W, strain hxk2, active compounds read low 1.03 | S. cerevisiae deletion strains, locus YGR135W, strain pre9, active compounds read low 0.965 | S. cerevisiae deletion strains, locus YGR252W, strain gcn5, active compounds read low 0.96 | S. cerevisiae deletion strains, locus YHR013C, strain ard1, active compounds read low 1.05 | S. cerevisiae deletion strains, locus YHR027C, strain rpn1, active compounds read low 1.03 | S. cerevisiae deletion strains, locus YHR030C, strain SLT2, active compounds read low 0.993 | S. cerevisiae deletion strains, locus YHR079C, strain IRE1 (second series), active compounds read low 0.991 | S. cerevisiae deletion strains, locus YHR094C, strain hxt1, active compounds read low 0.984 | S. cerevisiae deletion strains, locus YHR129C, strain ARP1, active compounds read low 0.993 | S. cerevisiae deletion strains, locus YHR142W, strain chs7, active compounds read low 1.02 | S. cerevisiae deletion strains, locus YHR200W, strain rpn10, active compounds read low 0.985 | S. cerevisiae deletion strains, locus YIL066C, strain RNR3, active compounds read low 1.01 | S. cerevisiae deletion strains, locus YIL073C, strain SPO22, active compounds read low 0.994 | S. cerevisiae deletion strains, locus YIL125W, strain kgd1, active compounds read low 0.987 | S. cerevisiae deletion strains, locus YIR030C, strain dcg1, active compounds read low 0.983 | S. cerevisiae deletion strains, locus YJL092W, strain hpr5, active compounds read low 1.01 | S. cerevisiae deletion strains, locus YJL095W, strain BCK1 (second series), active compounds read low 1.01 | S. cerevisiae deletion strains, locus YJL095W, strain BCK1, active compounds read low 0.953 | S. cerevisiae deletion strains, locus YJL115W, strain asf1, active compounds read low 1.02 | S. cerevisiae deletion strains, locus YJL129C, strain trk1, active compounds read low 1.01 | S. cerevisiae deletion strains, locus YJL134W, strain LCB3, active compounds read low 0.992 | S. cerevisiae deletion strains, locus YJL154C, strain vps35, active compounds read low 1.01 | S. cerevisiae deletion strains, locus YJL164C, strain tpk1, active compounds read low 1.01 | S. cerevisiae deletion strains, locus YJL166W, strain qcr8, active compounds read low 1.01 | S. cerevisiae deletion strains, locus YJL168C, strain set2, active compounds read low 0.989 | S. cerevisiae deletion strains, locus YJL187C, strain SWE1 (second series), active compounds read low 0.979 | S. cerevisiae deletion strains, locus YJL187C, strain SWE1, active compounds read low 1.01 | S. cerevisiae deletion strains, locus YJR043C, strain POL32, active compounds read low 1.03 | S. cerevisiae deletion strains, locus YKL009W, strain mrt4, active compounds read low 0.969 | S. cerevisiae deletion strains, locus YKL068W, active compounds read low 0.978 | S. cerevisiae deletion strains, locus YKL085W, strain MDH1 (second series), active compounds read low 0.984 | S. cerevisiae deletion strains, locus YKL085W, strain MDH1, active compounds read low 0.984 | S. cerevisiae deletion strains, locus YKL160W, strain elf1, active compounds read low 1 | S. cerevisiae deletion strains, locus YKR001C, strain vps1, active compounds read low 0.965 | S. cerevisiae deletion strains, locus YKR026C, strain gcn3, active compounds read low 1.01 | S. cerevisiae deletion strains, locus YKR091W, strain srl3, active compounds read low 1.01 | S. cerevisiae deletion strains, locus YLL001W, strain dnm1, active compounds read low 1.01 | S. cerevisiae deletion strains, locus YLL026W, active compounds read low 1 | S. cerevisiae deletion strains, locus YLL041C, strain sdh2, active compounds read low 1 | S. cerevisiae deletion strains, locus YLR027C, strain aat2, active compounds read low 1 | S. cerevisiae deletion strains, locus YLR039C, strain RIC1, active compounds read low 0.957 | S. cerevisiae deletion strains, locus YLR058C, strain SHM2, active compounds read low 0.996 | S. cerevisiae deletion strains, locus YLR102C, strain apc9, active compounds read low 0.98 | S. cerevisiae deletion strains, locus YLR221C, strain rsa3, active compounds read low 1.03 | S. cerevisiae deletion strains, locus YLR258W, strain gsy2, active compounds read low 1.02 | S. cerevisiae deletion strains, locus YLR262C, strain YPT6 (second series), active compounds read low 0.99 | S. cerevisiae deletion strains, locus YLR268W, strain sec22, active compounds read low 0.978 | S. cerevisiae deletion strains, locus YLR320W, strain mms22, active compounds read low 1.02 | S. cerevisiae deletion strains, locus YLR330W, strain CHS5, active compounds read low 0.986 | S. cerevisiae deletion strains, locus YLR342W, strain FKS1 (second series), active compounds read low 0.949 | S. cerevisiae deletion strains, locus YLR342W, strain FKS1, active compounds read low 1.01 | S. cerevisiae deletion strains, locus YLR357W, strain rsc2, active compounds read low 1.01 | S. cerevisiae deletion strains, locus YLR370C, strain arc18, active compounds read low 1 | S. cerevisiae deletion strains, locus YLR371W, strain rom2, active compounds read low 1 | S. cerevisiae deletion strains, locus YLR384C, strain iki3, active compounds read low 1.01 | S. cerevisiae deletion strains, locus YLR418C, strain cdc73, active compounds read low 0.962 | S. cerevisiae deletion strains, locus YML016C, strain PPZ1, active compounds read low 0.987 | S. cerevisiae deletion strains, locus YML032C, strain rad52, active compounds read low 0.996 | S. cerevisiae deletion strains, locus YML120C, strain ndi1, active compounds read low 0.996 | S. cerevisiae deletion strains, locus YML124C, strain tub3, active compounds read low 0.98 | S. cerevisiae deletion strains, locus YMR058W, strain fet3, active compounds read low 1.02 | S. cerevisiae deletion strains, locus YMR078C, strain ctf18, active compounds read low 0.985 | S. cerevisiae deletion strains, locus YMR125W, strain sto1, active compounds read low 0.994 | S. cerevisiae deletion strains, locus YMR129W, active compounds read low 1.01 | S. cerevisiae deletion strains, locus YMR205C, strain PFK2, active compounds read low 1.01 | S. cerevisiae deletion strains, locus YMR223W, strain ubp8, active compounds read low 0.975 | S. cerevisiae deletion strains, locus YMR231W, strain pep5, active compounds read low 1.01 | S. cerevisiae deletion strains, locus YMR263W, strain SAP30, active compounds read low 0.99 | S. cerevisiae deletion strains, locus YMR307W, strain GAS1, active compounds read low 1.04 | S. cerevisiae deletion strains, locus YNL067W, strain RPL9B, active compounds read low 0.974 | S. cerevisiae deletion strains, locus YNL071W, strain lat1, active compounds read low 1 | S. cerevisiae deletion strains, locus YNL209W, strain ssb2, active compounds read low 1.01 | S. cerevisiae deletion strains, locus YNL233W, strain BNI4, active compounds read low 0.971 | S. cerevisiae deletion strains, locus YNL248C, strain rpa49, active compounds read low 1.06 | S. cerevisiae deletion strains, locus YNL250W, strain rad50, active compounds read low 0.994 | S. cerevisiae deletion strains, locus YNL271C, strain bni1, active compounds read low 0.986 | S. cerevisiae deletion strains, locus YNL298W, strain CLA4, active compounds read low 0.982 | S. cerevisiae deletion strains, locus YNL307C, strain MCK1, active compounds read low 0.98 | S. cerevisiae deletion strains, locus YNL322C, strain KRE1 (second series), active compounds read low 0.995 | S. cerevisiae deletion strains, locus YNR049C, strain mso1, active compounds read low 1.04 | S. cerevisiae deletion strains, locus YNR052C, strain pop2, active compounds read low 0.986 | S. cerevisiae deletion strains, locus YOL006C, strain TOP1, active compounds read low 0.969 | S. cerevisiae deletion strains, locus YOL012C, strain htz1 0.718 | S. cerevisiae deletion strains, locus YOL147C, strain pex11, active compounds read low 0.988 | S. cerevisiae deletion strains, locus YOR001W, strain rrp6, active compounds read low 1.02 | S. cerevisiae deletion strains, locus YOR061W, strain CKA2, active compounds read low 1 | S. cerevisiae deletion strains, locus YOR069W, strain VPS5, active compounds read low 0.991 | S. cerevisiae deletion strains, locus YOR070C, strain gyp1, active compounds read low 1.02 | S. cerevisiae deletion strains, locus YOR080W, strain dia2, active compounds read low 1.01 | S. cerevisiae deletion strains, locus YOR083W, strain WHI5, active compounds read low 1.01 | S. cerevisiae deletion strains, locus YOR106W, strain vam3, active compounds read low 1.02 | S. cerevisiae deletion strains, locus YOR136W, strain idh2, active compounds read low 0.988 | S. cerevisiae deletion strains, locus YOR144C, strain elg1, active compounds read low 0.985 | S. cerevisiae deletion strains, locus YOR184W, strain ser1, active compounds read low 0.952 | S. cerevisiae deletion strains, locus YOR265W, strain rbl2, active compounds read low 0.987 | S. cerevisiae deletion strains, locus YOR270C, strain vph1, active compounds read low 1.07 | S. cerevisiae deletion strains, locus YOR290C, strain snf2, active compounds read low 0.981 | S. cerevisiae deletion strains, locus YOR316C, strain cot1, active compounds read low 0.992 | S. cerevisiae deletion strains, locus YPL051W, strain arl3, active compounds read low 1.02 | S. cerevisiae deletion strains, locus YPL055C, strain LGE1, active compounds read low 1.02 | S. cerevisiae deletion strains, locus YPL078C, strain atp4, active compounds read low 0.996 | S. cerevisiae deletion strains, locus YPL106C, strain sse1, active compounds read low 1.04 | S. cerevisiae deletion strains, locus YPL240C, strain hsp82, active compounds read low 0.986 | S. cerevisiae deletion strains, locus YPR119W, strain clb2, active compounds read low 0.984 | S. cerevisiae deletion strains, locus YPR141C, strain kar3, active compounds read low 0.96 | S. cerevisiae deletion strains, locus YPR163C, strain tif3, active compounds read low 0.97 | S. cerevisiae deletion strains, locus YPR167C, strain met16, active compounds read low 0.981 | S. cerevisiae deletion strains, strain wtn01, active compounds read low 0.98 | S. cerevisiae strains, strain wild type, active compounds read low 1
